Assay results taken from the supplement of paper PMC12350171.
Counter-ions that a name gives are not always drawn. Values without a mark were called inactive.

Columns and labels:
Conditions in all cases: 20 µM
[1] = system: Salmonella enterica typhimurium; assay: growth AUC normalised to DMSO control (fraction of control); higher = less growth inhibition, active = hit call of the paper
How it was run: (§1)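 Pathogens passaged twice anaerobically were inoculated at a starting OD578 of 0.01 into pre-reduced mGAM plates with drug at 20 μM and 1% DMSO, sealed with breathable membranes. Haemophilus parainfluenzae medium was supplemented with hemin and NAD. OD578 was read hourly for 24 h, with three biological replicates. Growth-curve AUC was computed by the trapezoidal rule up to the exponential-to-stationary transition and normalised to DMSO controls on the same plate.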

Shigella flexneri = assay: as above
How it was run: as §1

Vibrio cholerae = assay: as above
How it was run: as §1

[2] = system: Yersinia pseudotuberculosis; assay: as above
How it was run: as §1

P. vulgatus RND KO = assay: growth AUC normalised to DMSO control (median) (fraction of control); higher = less growth inhibition, active = hit call of the paper
How it was run: (§2)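 For normalised area under the curve, growth curves were truncated at entry into stationary phase, integrated by the trapezoidal rule and divided against vehicle wells on the same plate. The curves came from strains passaged twice overnight without oxygen and then grown in mGAM in 96-well plates at a starting OD578 of 0.01. Each well held an approved-drug library compound at 20 μM with 1% DMSO, and OD578 was read hourly for 24 h in an anaerobic incubator. Values are medians of three biological replicates.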

P. vulgatus WT = assay: as above
How it was run: as §2

[3] = system: S. enterica typhimurium WT; assay: as above
How it was run: as §2

[4] = system: S. enterica typhimurium tolC KO; assay: as above
How it was run: as §2
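For growth AUC normalised to DMSO control (median) in this document: active when median AUC fell below 0.1.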

Row | SMILES | growth AUC normalised to DMSO control [1] | growth AUC normalised to DMSO control (Shigella flexneri) | growth AUC normalised to DMSO control (Vibrio cholerae) | growth AUC normalised to DMSO control [2] | growth AUC normalised to DMSO control (P. vulgatus RND KO) | growth AUC normalised to DMSO control (P. vulgatus WT) | growth AUC normalised to DMSO control [3] | growth AUC normalised to DMSO control [4]
1 | CC[N+](C)(C)Cc1ccccc1Br [Bretylium tosylate] | 1 | 1.01 | 1.02 | 1.02 | 0.995 | 1.03 | 1 | 0.999
2 | COC(c1ccccc1)(c1ccccc1)[C@H](Oc1nc(C)cc(C)n1)C(=O)O [Ambrisentan] | 0.98 | 1.02 | 1.01 | 1.01 | 0.997 | 0.983 | 0.991 | 0.99
3 | CN1CCCN=C1/C=C/c1cccs1 [Pyrantel tartrate] | 0.999 | 0.995 | 1.01 | 1.01 | 1.01 | 0.982 | 1.01 | 1
4 | Nc1ccn([C@H]2CC[C@@H](CO)O2)c(=O)n1 [Zalcitabine] | 1.02 | 1.02 | 1.06 | 1.04 | 1.04 | 1.06 | 1 | 1.01
5 | CC(C)(C(=O)O)c1ccc(C(O)CCCN2CCC(C(O)(c3ccccc3)c3ccccc3)CC2)cc1 (configuration not stated) [Fexofenadine hydrochloride] | 1.02 | 1.02 | 1.04 | 0.99 | 1.01 | 1.01 | 1.01 | 1
6 | Cc1ccc(-c2cc(C(F)(F)F)nn2-c2ccc(S(N)(=O)=O)cc2)cc1 [Celecoxib] | 1.01 | 1.02 | 0.851 (active) | 1.03 | 0.728 | 0.771 | 1.01 | 0.852
7 | CC(CN(C)C)C(C)(O)Cc1ccc(Cl)cc1 (configuration not stated) [Clobutinol hydrochloride] | 0.999 | 0.98 | 0.987 | 0.993 | 0.999 | 1.03 | 1.01 | 0.994
8 | O=C(Nc1ccccc1)OCC(CN1CCCCC1)OC(=O)Nc1ccccc1 (configuration not stated) [Diperodon hydrochloride] | 1.01 | 1.03 | 0.999 | 1.01 | 0.998 | 1.01 | 0.997 | 0.986
9 | COc1ccc2c(c1)C(=O)N(CCc1ccc(S(=O)(=O)NC(=O)NC3CCCCC3)cc1)C(=O)C2(C)C [Gliquidone] | 1 | 1.02 | 0.995 | 1 | 0.994 | 1.01 | 1.01 | 1
10 | C[C@@H]1C[C@H]2[C@@H]3C[C@H](F)C4=CC(=O)C=C[C@]4(C)[C@@]3(Cl)[C@@H](O)C[C@]2(C)[C@H]1C(=O)COC(=O)C(C)(C)C [Clocortolone pivalate] | 1.03 | 1.06 | 1.12 | 1.05 | 0.0165 (active) | 0.0896 (active) | 1.01 | 1.04
11 | CO[C@H]1/C=C/O[C@@]2(C)Oc3c(C)c(O)c4c(O)c(c(/C=N/N5CCN(C)CC5)c(O)c4c3C2=O)NC(=O)/C(C)=C\C=C\[C@H](C)[C@H](O)[C@@H](C)[C@@H](O)[C@@H](C)[C@H](OC(C)=O)[C@@H]1C [Rifampicin] | 0.23 (active) | 0.118 (active) | 1.01 | 0.0362 (active) | 0.0135 (active) | 0.0147 (active) | 0.523 | 0.254
12 | Cc1ccc(-c2ncc(Cl)cc2-c2ccc(S(C)(=O)=O)cc2)cn1 [Etoricoxib] | 1.01 | 1.03 | 1.03 | 0.989 | 1.01 | 1.03 | 0.972 | 0.978
13 | CC(C)(Sc1cc(C(C)(C)C)c(O)c(C(C)(C)C)c1)Sc1cc(C(C)(C)C)c(O)c(C(C)(C)C)c1 [Probucol] | 0.996 | 1.02 | 0.998 | 0.985 | 1 | 0.997 | 1.01 | 1
14 | C#C[C@]1(O)CC[C@H]2[C@@H]3CCC4=CC(=O)CC[C@@H]4[C@H]3CC[C@@]21C [Norethindrone] | 1.01 | 0.977 | 0.996 | 0.988 | 0.997 | 1.03 | 1.01 | 0.993
15 | Cc1cc(=O)n(-c2ccccc2)n1C [Antipyrine] | 1 | 1.01 | 1.01 | 1 | 1 | 1.04 | 0.989 | 1.01
16 | CC(C)(C)NC(=O)[C@@H]1C[C@@H]2CCCC[C@@H]2CN1C[C@@H](O)[C@H](Cc1ccccc1)NC(=O)[C@H](CC(N)=O)NC(=O)c1ccc2ccccc2n1 [Saquinavir mesylate] | 1.01 | 1.02 | 1.04 | 1.03 | 0.859 | 0.89 | 1.02 | 1
17 | C(=C\c1ccccc1)/CN1CCN(C(c2ccccc2)c2ccccc2)CC1 [Cinnarizine] | 0.986 | 0.925 | 0.895 | 0.976 | 1.01 | 1 | 0.997 | 0.965
18 | CN(C)[C@@H]1C(=O)C(C(=O)NCNCCCC[C@H](N)C(=O)O)=C(O)[C@@]2(O)C(=O)C3=C(O)c4c(O)cccc4[C@@](C)(O)[C@H]3C[C@@H]12 [Lymecycline] | 0.903 (active) | 0.947 | 0.448 (active) | 1.01 | 0.779 | 0.835 | 0.94 | 0.94
19 | C[C@]12CCC(=O)C=C1CC[C@@H]1[C@@H]2C(=O)C[C@@]2(C)[C@H]1CC[C@]2(O)C(=O)CO [Cortisone] | 0.993 | 0.945 | 0.983 | 0.982 | 0.994 | 1 | 1 | 0.995
20 | CCSc1ccc2c(c1)N(CCCN1CCN(C)CC1)c1ccccc1S2 [Thiethylperazine maleate] | 1 | 1.02 | 0.983 | 0.99 | 1 | 1 | 0.996 | 0.91
21 | CCN(CC)C(=O)/C(C#N)=C/c1cc(O)c(O)c([N+](=O)[O-])c1 [Entacapone] | 1.02 | 1.04 | 1.07 | 0.998 | 0.987 | 0.996 | 0.997 | 1
22 | N[C@@H](Cc1cc(I)c(Oc2ccc(O)c(I)c2)c(I)c1)C(=O)O [Liothyronine] | 0.985 | 0.951 | 0.981 | 0.976 | 0.987 | 0.984 | 1.01 | 1
23 | Nc1nc(NC2CC2)c2ncn([C@H]3C=C[C@@H](CO)C3)c2n1 [Abacavir sulfate] | 1.01 | 0.989 | 0.989 | 0.971 | 0.989 | 1.01 | 1.01 | 1
24 | N#Cc1ccc(C(c2ccc(C#N)cc2)n2cncn2)cc1 [Letrozole] | 1.01 | 1 | 0.989 | 0.999 | 1.01 | 1.01 | 1.01 | 1
25 | Cc1cnc(C(=O)NCCc2ccc(S(=O)(=O)NC(=O)NC3CCCCC3)cc2)cn1 [Glipizide] | 1.01 | 0.984 | 1.01 | 1.01 | 1.04 | 0.998 | 1.01 | 0.996
26 | CN(C)CCOC(c1ccc(Cl)cc1)c1ccccn1 (configuration not stated) [Carbinoxamine maleate salt] | 1.01 | 1.08 | 1.04 | 0.989 | 1.07 | 1.09 | 1 | 0.997
27 | Cc1nnc(SCC2=C(C(=O)O)N3C(=O)[C@@H](NC(=O)Cn4cnnn4)[C@H]3SC2)s1 [Cefazolin sodium salt] | 0.00502 (active) | 0.0191 (active) | 0.126 (active) | 0.0805 (active) | 0.0126 (active) | 0.0107 (active) | 0.00709 (active) | 0.00476 (active)
28 | OC(CCN1CCCCC1)(c1ccccc1)C1CCCCC1 (configuration not stated) [Trihexyphenidyl-D,L hydrochloride] | 1 | 0.996 | 0.961 | 1.02 | 1.02 | 1.04 | 1.01 | 0.986
29 | CN(C(=O)CN(CCO)CC(=O)N(C)C(C)(C)Cc1ccccc1)C(C)(C)Cc1ccccc1 [Oxethazaine] | 0.974 | 1.01 | 0.99 | 0.995 | 0.688 | 0.646 | 1.01 | 0.966
